D1 antag – antagonists of human D1 dopamine receptor | P21728 | HEK293 TREx D1 cells, calcium flux, dopamine EC80; active compounds read low | activity change, negative = inhibition, % at 10 µM | 3.2% of 360,000 active | AID 504652; in the data active = activity change below about -30%; also: % is scaled to controls: 0 for no effect and ±100 for the full control effect
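Tetracycline-induced HEK293 Trex D1 cells, force-coupled to calcium, dye-loaded; compounds added and read 180 s, then EC80 dopamine added and calcium flux tracked kinetically another 180 s.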
D3 ag – agonists of human D3 dopamine receptor; P35462; D3R DiscoveRx beta-arrestin cells, luminescence, 90 min; max activation, %; 0.58% of 410,000 active; AID 652048; in the data active = max activation above about 30%; also: 0% is about no effect
Target sequence (P35462 whole entry, looked up): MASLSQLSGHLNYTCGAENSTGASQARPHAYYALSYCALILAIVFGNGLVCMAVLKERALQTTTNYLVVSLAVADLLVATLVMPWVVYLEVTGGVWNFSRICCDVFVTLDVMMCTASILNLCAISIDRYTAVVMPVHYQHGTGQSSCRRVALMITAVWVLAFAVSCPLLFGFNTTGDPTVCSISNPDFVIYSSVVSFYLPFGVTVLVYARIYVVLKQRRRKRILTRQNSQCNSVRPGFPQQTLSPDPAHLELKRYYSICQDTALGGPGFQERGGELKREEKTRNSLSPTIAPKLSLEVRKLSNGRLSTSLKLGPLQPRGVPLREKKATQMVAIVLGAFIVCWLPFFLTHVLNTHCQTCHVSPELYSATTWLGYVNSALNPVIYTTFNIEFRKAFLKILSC
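Agonist-mode cell screen: cells plated at 1500/well and incubated overnight at 37 °C, then exposed to library compounds for 90 min at 37 °C. Detection reagent was added for 30–60 min at room temperature, and luminescence was read.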
D1 PAM – enhances dopamine response at the human D1 receptor | potentiation, % at 10 µM | 0.036% of 360,000 active | AID 504651 | HEK293 TREx D1 cells, calcium flux, dopamine EC20 potentiation; in the data active = potentiation above about 30%; also: 0% is about no effect
D1 agonist – agonists of human D1 dopamine receptor | P21728 | activation, % at 2 µM | HEK293 T-REx D1 cells, calcium flux, agonist mode | 1% of 360,000 active; in the data active = activation above about 30%; also: 0% is about no effect
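Tetracycline-induced HEK293 TREx D1 cells, force-coupled to calcium signalling, were dye-loaded with a no-wash calcium kit. Compound was pin-added after a 10 s baseline. Fluorescence was read kinetically at 1 cycle/s for 180 s, with calcium rises flagged as agonism.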
DRD3 antagonist – antagonists of human D3 dopamine receptor. max response, negative = inhibition, %. D3R cells, DiscoveRx beta-arrestin luminescence, antagonist mode; active compounds read low. 2.5% of 360,000 active; in the data active = max response below about -50%; inconclusive = no clear call, values can overlap the other calls; also: % is scaled to controls: 0 for no effect and ±100 for the full control effect
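Cells plated overnight at 1500 cells/well, then exposed to library compounds with dopamine controls for 90 minutes at 37 degrees C. DiscoveRx reagent added for 30–60 minutes at room temperature; luminescence read, quantitative HTS format.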
Active calls of the source: *; ? = inconclusive; . = no result given; ! = not active in a repeat. The list is not random: actives were taken first. Their share in the collection is about 6%.

SMILES	D1 antag	D3 ag	D1 PAM	D1 agonist	DRD3 antagonist
CN(CC(=O)Nc1ccccc1C(F)(F)F)Cc1c(O)ccc2ccccc12	0.8	-12.8	.	8.8	0.0
COc1ccc(-c2cn(-c3ccccc3)c3[n+]2CCS3)cc1	-53.0*!	-1.4	-7.2	2.3	7.5
N#CCSc1ncnc2ccccc12	-6.7	-3.5	2.2	3.0	-54.6*
CCn1c(Cc2ccccc2)nnc1SCC(=O)NC1CC1	-32.3*	-1.4	1.4	0.1	5.6
COc1ccc(C)cc1Nc1nc2cc(Cl)c(Cl)cc2nc1-n1nc(C)cc1C	-7.0	5.1	-2.5	0.6	.
COc1ccccc1CNC(=O)c1cc2cc(C)ccc2n1C	-13.8	7.8	-0.8	-0.9	.
CC(C)(C)OC(=O)N1CCC(c2c(C(=O)NCc3ccc(F)cc3)cnn2-c2ccc(F)cc2)CC1	3.1	7.4	4.1	0.9	.
CS(=O)(=O)N(Cc1ccc(Cl)cc1)c1ccc(C(=O)NCCC2=CCCCC2)cc1	4.8	2.0	-0.7	9.7	?
Cc1ccc(Cc2c(-c3cccc(Br)c3)nc3c(C)cc(Br)cn23)cc1	.	-3.7	.	.	0.0
COc1ccc(N2Cc3cccc(C(=O)Nc4ccc(F)cc4)c3C2=O)cc1	7.0	5.1	-2.6	-2.1	.
Cc1cc(C)c(S(=O)(=O)NC2CCN(Cc3ccccc3)CC2)c(C)c1	-3.1	-15.4	-5.6	3.0	-14.2
COc1ccccc1CCC(=O)Nc1ccc2c(c1)CN(CCCn1cccn1)CC2	2.5	-12.3	-5.7	0.2	-5.7
CCN(CCCn1c(=S)[nH]c2ncccc2c1=O)c1ccccc1	2.3	-9.0	2.7	3.3	8.3
CCOc1ccccc1C(=O)NC1CCN(Cc2ccccc2)CC1	-31.3*	-11.3	0.4	0.3	-72.8*
N#Cc1ccc(CSc2nc(N)cc(N)n2)cc1	0.8	-10.9	0.1	4.5	-55.2*
O=C(CN1C(=O)c2cccnc2C1=O)c1ccccc1	-30.6*	1.9	-7.5	-1.3	-14.6
COc1ccc(CCNC(=O)Cc2c(C)c3ccc(O)c(C)c3oc2=O)cc1OC	-1.1	37.9*	1.4	-2.1	.
COc1ccccc1C(=O)Nc1ccc(S(=O)(=O)Nc2nccs2)cc1	-30.9*	3.4	.	4.3	8.7
CC(=O)Oc1cccc(N2C(=O)c3cccc4c([N+](=O)[O-])ccc(c34)C2=O)c1	-54.1*	12.4	-8.6	3.2	-8.3
Cn1cc(CC(=O)NCCN2CCOCC2)c2ccccc21	-31.9*	0.2	-9.2	3.1	4.0
COc1ccc(CC(=O)Nc2ccc(S(=O)(=O)N3CCN(C)CC3)cc2)cc1	-15.7	-4.9	-3.9	7.7	-0.9
O=c1c2ccccc2[nH]c(=S)n1CCCN1CCN(c2ccccc2F)CC1	-74.7*	9.5	-32.2	3.7	-99.1*
COCc1cc(=O)n2[nH]c(C)c(-c3ccc(Cl)cc3)c2n1	.	1.9	.	.	-60.5*
CCCC(=O)Oc1c(Sc2ccc(Cl)cc2)c(C)nn1-c1ccccc1	2.1	-9.2	2.5	-0.6	.
Cc1cccc(C)c1OCc1nc2c3c(-c4ccccc4)c(-c4ccccc4)oc3ncn2n1	-9.3	5.4	-0.8	-2.7	.
CC(CCc1ccccc1)NC(=O)CCc1cn(C)c2ccccc12 (configuration not stated)	-44.1*	-7.5	-1.1	-0.2	0.0
CC(NC(=O)Nc1ccc(F)cc1)C(c1cccs1)N1CCCC1 (configuration not stated)	7.3	-24.3	-10.3	72.4*	-13.7
COc1ccccc1-c1c(C(F)(F)F)oc2c(CN3CCCCC3C)c(O)ccc2c1=O (configuration not stated)	10.5	1.4	-0.2	-0.4	.
Cc1cc2c(s1)c1cnn(Cc3c(F)c(F)cc(F)c3F)c(=O)c1n2C	6.5	.	7.8	2.7	.
COc1ccc(NC(=O)Nc2ccc(C(C)C)cc2)cc1	-36.5*	-3.8	-8.8	-0.4	-5.9

Bioassay records deposited in PubChem BioAssay by National Center for Advancing Translational Sciences (NCATS).
